# The full ranking holds about 18,000 sequences; the median of “log2 normalized intensity” is about 0.39, and the highest 2% start at about 6.6. The sample holds the highest values, similar sequences and a random draw of the others, so the mix is not that of the screen.
# Molecular target: T1, HNF4alpha2 (COS-7 nuclear extract) (Homo sapiens, UniProt P41235 1-474)
# T1 sequence: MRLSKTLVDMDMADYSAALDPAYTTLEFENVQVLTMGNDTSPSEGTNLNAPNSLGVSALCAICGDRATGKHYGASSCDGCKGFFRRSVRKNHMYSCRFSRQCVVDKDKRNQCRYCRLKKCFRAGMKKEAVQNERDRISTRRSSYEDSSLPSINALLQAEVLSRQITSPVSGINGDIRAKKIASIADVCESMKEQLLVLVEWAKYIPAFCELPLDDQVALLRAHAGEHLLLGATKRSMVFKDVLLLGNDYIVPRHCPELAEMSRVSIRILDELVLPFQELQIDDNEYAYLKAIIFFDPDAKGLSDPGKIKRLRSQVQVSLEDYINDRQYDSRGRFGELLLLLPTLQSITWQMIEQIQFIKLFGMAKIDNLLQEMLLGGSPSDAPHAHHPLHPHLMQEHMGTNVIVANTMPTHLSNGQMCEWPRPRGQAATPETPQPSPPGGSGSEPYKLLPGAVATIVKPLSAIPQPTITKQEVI
# Assay: protein-binding microarray; COS-7 nuclear extract on double-stranded Agilent 4x180k PBM; binding buffer, salt, pH and temperature not given in the material; high values mean tight binding
# Details: chain copies: 2; label: 3' end of strand 1 on the slide; dsDNA, one strand shown
# Method in brief: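 Using CaPO4, COS-7 cells were transiently transfected with a human HNF4α isoform expression vector, and their nuclear extracts were applied to a custom Agilent SurePrint G3 4x180k double-stranded oligonucleotide array (~60 nt; ~44,000 test sequences in quadruplicate). Bound HNF4α was imaged at 2-µm resolution with an Agilent G2565CA scanner. Agilent software supplied the background-corrected, normalized gProcessedSignal that serves as the binding signal.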
row,Sequence,binding signal [log2 normalized intensity]
1,CTTGGCTGTGTCCCTTGACCAAAGGTCACTGCCTAGGGAGATTAGAGTATCGGTCGA,6.77
2,GGCCTCCCCATCCTCATGACAGTACCTCTCGCCTAGGGAGATTAGAGTATCGGTCGA,2.32
3,AGTAACCTGACCCCCAGTGGAATGTGCCCTGCCTAGGGAGATTAGAGTATCGGTCGA,3.87
4,GCCTAAGCAGGGCTAGACTTTAACCCCCTTGCCTAGGGAGATTAGAGTATCGGTCGA,5.53
5,GCATGGAATGACTTTGGGGAAATGACCTTTGCCTAGGGAGATTAGAGTATCGGTCGA,7.23
6,TTACTATAGGTTCTACTCTCCCCAGTTCAAGCCTAGGGAGATTAGAGTATCGGTCGA,3.24
7,GGGCCAGCAAGAGGTGACCCCAGGGCAAAGGCCTAGGGAGATTAGAGTATCGGTCGA,2.92
8,CCCAGGGACTTTGGCCTTACTTGGCCTGTTGCCTAGGGAGATTAGAGTATCGGTCGA,2.62
9,GAGCAGCACTTTTGGAGTTTGACCTGGAGCGCCTAGGGAGATTAGAGTATCGGTCGA,5.38
10,ACAGGAGATCAGATGGGGTGAACTTTGGACGCCTAGGGAGATTAGAGTATCGGTCGA,8.41
11,GGACTTTGAACCTTGGGTCTGTAATCTCACGCCTAGGGAGATTAGAGTATCGGTCGA,7.11
12,ATATCTATATGTTTACATATCACTGTACTCGCCTAGGGAGATTAGAGTATCGGTCGA,2.08
13,TTGGTCTGCTGAGTCTCATGATTAGATTGAGCCTAGGGAGATTAGAGTATCGGTCGA,0.746
14,CTGTACACTTACAAGTGTACAAAGGTCACTGCCTAGGGAGATTAGAGTATCGGTCGA,7.61
15,GACTGACCTTTGATCATTTGAGGGTGACACGCCTAGGGAGATTAGAGTATCGGTCGA,5.65
16,TTCTGCCTTATCAGCGGCCCTGTGCTGCCCGCCTAGGGAGATTAGAGTATCGGTCGA,0.0914
17,CAGTGGGGGGGGGGGGGGGGGTGTGTCTGTGCCTAGGGAGATTAGAGTATCGGTCGA,1.34
18,ACTTTGAGGTGTTCTCTGGGGTTAGCCAAAGCCTAGGGAGATTAGAGTATCGGTCGA,1.59
19,CAATCCTGGAGAAGGAGCACCAATGACCTTGCCTAGGGAGATTAGAGTATCGGTCGA,3.47
20,TTGCACTGCTCAGGGTGGGGTCTCGCTGCTGCCTAGGGAGATTAGAGTATCGGTCGA,-0.755
21,AGGGCCCTTCACTATTTTCAAAGGTCAACAGCCTAGGGAGATTAGAGTATCGGTCGA,3.49
22,GCAGATGGGCAGCACTGTGATTTGTTCAGGGCCTAGGGAGATTAGAGTATCGGTCGA,0.439

row,Sequence,binding signal [log2 normalized intensity]
1,TGCCCTTTGCCCTCACTGGTAGAAGGCAGCGCCTAGGGAGATTAGAGTATCGGTCGA,4.58
2,AATGGGCAAAGGTCACAAGAGGTGCTGTGTGCCTAGGGAGATTAGAGTATCGGTCGA,4.69
3,GTTACCTTGGGGTCAAAGTACATCCCCTAAGCCTAGGGAGATTAGAGTATCGGTCGA,6.4
4,GTAACCTCAAAGGAGGTCAGAACTGTGGACGCCTAGGGAGATTAGAGTATCGGTCGA,1.22
5,TCATCGCACCGGCAGGGGAGAACTTCCTCCGCCTAGGGAGATTAGAGTATCGGTCGA,-0.988
6,ATGTGACCTTTTGGACCACAGAGTGACCTGGCCTAGGGAGATTAGAGTATCGGTCGA,5.16
7,CCTTTGCACCAGAGATAATATGCTTACTTAGCCTAGGGAGATTAGAGTATCGGTCGA,0.0286
8,GATTTCATCTAAGGACAAACTTTGTCACTGGCCTAGGGAGATTAGAGTATCGGTCGA,1.15
9,GTCCAAGATGGCAATGTTCCTGCTCTGTCAGCCTAGGGAGATTAGAGTATCGGTCGA,-0.996
10,AATTCTCATGGAGGACTTTGGCCTTTTGTGGCCTAGGGAGATTAGAGTATCGGTCGA,5.77
11,AACACAGGTGACCTTTGCTCCGGTTCCCAAGCCTAGGGAGATTAGAGTATCGGTCGA,6.26
12,GAGTACTTGGACTTTAACCTTTAGATTACTGCCTAGGGAGATTAGAGTATCGGTCGA,7.31
13,CTTTGACACAGGCGACCTTCGCTCGGCTCGGCCTAGGGAGATTAGAGTATCGGTCGA,3.46
14,CCGCGGCGGGCCCTCGACCTTTGCCCTCCAGCCTAGGGAGATTAGAGTATCGGTCGA,9.87
15,TGGTTAGGTATTTTAAGTCACCAGATGAGAGCCTAGGGAGATTAGAGTATCGGTCGA,0.217
16,CATGACCTTTGGACTGTGACCCCACCTCTCGCCTAGGGAGATTAGAGTATCGGTCGA,7.45
17,CCCAGGTCCAGCCTTTGGGCAGGGGCATCCGCCTAGGGAGATTAGAGTATCGGTCGA,-0.72
18,GTCTCTCAGGCACAGCTCGACCTTTGACCTGCCTAGGGAGATTAGAGTATCGGTCGA,10.1
19,ACCAGCGTAATTCTGGCTCTTTGAGTGGTTGCCTAGGGAGATTAGAGTATCGGTCGA,0.76
20,CCTGTACCTAGAATTCTTTCACTCCCTTTTGCCTAGGGAGATTAGAGTATCGGTCGA,1.12
21,AAGAAGAGCTCAGTCACAGCAGTGGACTTTGCCTAGGGAGATTAGAGTATCGGTCGA,6.61
22,TTTGAACACCTCTTCTTTCTTCTCTGGTACGCCTAGGGAGATTAGAGTATCGGTCGA,1.58

row,Sequence,binding signal [log2 normalized intensity]
1,ATTAGAGAACATGTACTTTGTACTGCTTATGCCTAGGGAGATTAGAGTATCGGTCGA,4.15
2,CTTGTCTTATCAGCAGGGTCTTTTTGACCTGCCTAGGGAGATTAGAGTATCGGTCGA,4.38
3,CCTAAGCCTTATTATCTGCTTTTATGACCTGCCTAGGGAGATTAGAGTATCGGTCGA,3.06
4,GGGGAGGTCAACCAGGGAAATTACCCTCTAGCCTAGGGAGATTAGAGTATCGGTCGA,-0.241
5,TTTGCTCACTGTAACCTTTGCCCCCCAAGTGCCTAGGGAGATTAGAGTATCGGTCGA,8.54
6,TCAGAGCAGGTGAACGACTTGACAAAGGTCGCCTAGGGAGATTAGAGTATCGGTCGA,3.22
7,ATGCTATCTCCCAGTTCTTTTGACCTTTGCGCCTAGGGAGATTAGAGTATCGGTCGA,7.68
8,AGGCAGTCTGTTGACCTTTGGCCAAGGGCAGCCTAGGGAGATTAGAGTATCGGTCGA,7.73
9,CTCGAGGTGGACTTTCCCCCCTCACACTTTGCCTAGGGAGATTAGAGTATCGGTCGA,5.25
10,CATGCTCCCCACCCCCAACTTCCCCAACCCGCCTAGGGAGATTAGAGTATCGGTCGA,6.67
11,ACCCCAAAACCCCCAAAGGTGAGTAGGGCCGCCTAGGGAGATTAGAGTATCGGTCGA,2.67
12,ACACCGTATCATCAAACCTGTTATTTGCGCGCCTAGGGAGATTAGAGTATCGGTCGA,1.25
13,TATCCAATAAAACACTATCTTCTTTCAGTGGCCTAGGGAGATTAGAGTATCGGTCGA,0.883
14,CTCACATGAGCTAGAGCTCGTGTCATCTCTGCCTAGGGAGATTAGAGTATCGGTCGA,-0.899
15,CTTTGCTCCCACCCTGCAATTCCCCTGGGCGCCTAGGGAGATTAGAGTATCGGTCGA,3.29
16,TTCGGTGCTGACCTTTGTTCACATTTGTGCGCCTAGGGAGATTAGAGTATCGGTCGA,5.06
17,TGGTTTTATGGTGTCTTATCTTCCTCTGGCGCCTAGGGAGATTAGAGTATCGGTCGA,1.96
18,GAGCCTGCACGCCTGTTCACATTCCAGTGTGCCTAGGGAGATTAGAGTATCGGTCGA,-0.595
19,GTGCTCCCTCCCCCTGCATGAACCTTTGCTGCCTAGGGAGATTAGAGTATCGGTCGA,3.19
20,GCAAAGGTCAGCTCATTCCCTAGGGCTCGGGCCTAGGGAGATTAGAGTATCGGTCGA,-0.876
21,TCCCTTCCCCCCTCCTCATTGAGAGTTTTAGCCTAGGGAGATTAGAGTATCGGTCGA,4.2
22,TCCAAAAGGGCAGCAGTAACCCCCCAGGAGGCCTAGGGAGATTAGAGTATCGGTCGA,3.7

row,Sequence,binding signal [log2 normalized intensity]
1,AAGACTTCCTGGCCTCTCTGCAAATTTGCCGCCTAGGGAGATTAGAGTATCGGTCGA,-0.993
2,TTTGGAGTTTGACCTGGAGCCAGGGCCTTTGCCTAGGGAGATTAGAGTATCGGTCGA,3.11
3,GCTTTTGGAAGGACTTCGAATGGTATGCTAGCCTAGGGAGATTAGAGTATCGGTCGA,0.461
4,TTGGGTCACAATCACAAATGCCTTCAGGGGGCCTAGGGAGATTAGAGTATCGGTCGA,0.838
5,TAAACTTTTGATTGCTTAGGCTCTTGTTATGCCTAGGGAGATTAGAGTATCGGTCGA,-0.703
6,ATTAACTAACCTTTGAACCAGATGGCCCTCGCCTAGGGAGATTAGAGTATCGGTCGA,3.62
7,GGTGAGGGTTACAGGTGGACAAACAGGCTGGCCTAGGGAGATTAGAGTATCGGTCGA,-0.829
8,GCCCTTCCCCCCTCTGCAGCCTTACCCAGTGCCTAGGGAGATTAGAGTATCGGTCGA,4.59
9,TGACCTTTGTCCTGGCACAACTGGATGGTGGCCTAGGGAGATTAGAGTATCGGTCGA,5
10,ATCTAAGATTCCCCCTACCCTCAATATCTGGCCTAGGGAGATTAGAGTATCGGTCGA,4.35
11,GCAAGCTTGACCTTTGATCCAGGCTCAGTGGCCTAGGGAGATTAGAGTATCGGTCGA,7.48
12,ATTCCTAAGTTCCAAAGGCCATCCACATTCGCCTAGGGAGATTAGAGTATCGGTCGA,1.84
13,GGGCCATGACCTTTACCCCCATTTGGTAATGCCTAGGGAGATTAGAGTATCGGTCGA,6.29
14,AGCAATTCAAATTCTTTGCCATGACCTTTGGCCTAGGGAGATTAGAGTATCGGTCGA,5.51
15,CCCTCCCCTCCCCCCACTCAAAATAGGAGTGCCTAGGGAGATTAGAGTATCGGTCGA,4.52
16,GGAAGTCCAGCATTCTTTTCCCCATACCAGGCCTAGGGAGATTAGAGTATCGGTCGA,1.33
17,CAATAAGCAATACATTGAACTTTGAACACCGCCTAGGGAGATTAGAGTATCGGTCGA,6.91
18,ATTTTTCCCTTTGATATTTATCAAGATGAAGCCTAGGGAGATTAGAGTATCGGTCGA,0.736
19,TCAAAGGGCTTAATCTTTCCTGCCTGCCGGGCCTAGGGAGATTAGAGTATCGGTCGA,-0.693
20,CTAGTTAAGTCACTGGGCTGATGACCTTTGGCCTAGGGAGATTAGAGTATCGGTCGA,6.19
21,TCCCCGTCACCCTCCCCGCCACCCCCCAGAGCCTAGGGAGATTAGAGTATCGGTCGA,7.45
22,TAGGTTATCTTTGGAGAATGCCTTTTGTGTGCCTAGGGAGATTAGAGTATCGGTCGA,2.15

# From PMC10726135, “HNF4α isoforms regulate the circadian balance between carbohydrate and lipid metabolism in the liver”
